In PubChem BioAssay (NCATS):
Values joined by “and” are separate entries in the source; they are usually repeats but may differ in a detail not shown here. Equal values may be shown once. Records with an inconclusive call do not appear. Some structures have more than one record in an assay (separate samples or runs), and their calls can disagree. Active and inactive are the calls of the source. Unless noted, calls come from the whole dose curve; as a rule, active = well fitted curve in the direction sought with a large enough effect; inconclusive = small, poorly fitted or top-dose-only effect, or another doubt; inactive = no such curve, though single readings can be large; an effect the other way counts as inactive or inconclusive.

What was measured:
[1] = qHTS profiling of the MIPE4 collection as inhibitors of Plasmodium falciparum (3D7) proliferation (AID 743344; call rule not given here;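 note: scaled between DMSO vehicle wells and 0.29 µM artemisinin as full inhibition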); conditions: P. falciparum 3D7 in erythrocytes, SYBR Green DNA fluorescence, 72 h; at 28.5 µM unless noted
Procedure, shortened: (§1)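 Erythrocytes infected with P. falciparum (0.3% parasitemia, 2.5% hematocrit) incubated with compounds 72 h at 37 C, 5% CO2. Lysis with saponin/Triton buffer containing SYBR Green I, overnight at room temperature in the dark; DNA fluorescence (485/535 nm) normalised to 0.29 uM artemisinin and DMSO.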

[2] = qHTS profiling of the MIPE4 collection as inhibitors of Plasmodium falciparum (DD2) proliferation (Rep 2) (AID 743346; call rule not given here); conditions: P. falciparum Dd2 in erythrocytes, SYBR Green DNA, 72 h; at 28.5 µM unless noted
Procedure, shortened: as §1

[3] = High-throughput drug toxicity screening in the BPDCN cell line Gen2.2 (AID 1224824; call rule not given here;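 note: cells exposed to compounds for 48 h before reading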); conditions: Gen2.2 BPDCN cells; at 45.8 µM (top of the series) unless noted
Procedure, shortened: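 Gen2.2, 500 cells/well, phenol red-free RPMI/10% FBS/Pen-Strep; 48 h cpd, 37 °C/5% CO2; CTG lum, 15 min RT. Norm: DMSO = 100%, bortezomib 9.2 uM final = 0%.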

[4] = High-throughput drug toxicity screening in the BPDCN cell line Cal-1 (AID 1224825; call rule not given here); conditions: Cal-1 BPDCN cell viability, qHTS; at 45.8 µM (top of the series) unless noted
Procedure, shortened: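 Exponentially growing Cal-1 cells, 500 per well in phenol red-free RPMI with 10% FBS, were exposed to compounds for 48 h at 37 °C, 5% CO2. Viability was read by CellTiter-Glo luminescence and normalised to DMSO (100%) and 9.2 uM bortezomib (0%).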

[5] = qHTS assay for measurement of the activity of small molecule inhibitors on Zika virus induced Caspase-3 activity in human iPSC derived neural progenitor cells (hNPCs) (AID 1224857); note: % of control where 0% means no effect; nearly all actives have a fitted effect of over 65% in size
Procedure, shortened: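 After overnight (16–20 h) culture at 350 cells/well, hNPCs get compound, then ZIKV 2 FFU/cell one hour later. Six hours on, Caspase-Glo 3/7 is added and luminescence measured.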

[6] = qHTS assay for measurement of the activity of small molecule inhibitors on Zika virus induced Caspase-3 activity in human astrocytoma cells (AID 1224859);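 note: plate controls were ZIKV-infected untreated cells for no effect and uninfected cells for full effect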
Procedure, shortened: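 Inhibition of Zika-induced caspase-3/7 activity: SNB-19 cells, 1 h compound pretreatment, ZIKV 2 FFU/cell for 6 h at 37 C, Caspase-Glo luminescence read-out.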

[7] = qHTS assay to identify small molecule inhibitors of chordoma cells - UCH-1 (AID 1259355); note: % is set by controls: 0 for no effect and ±100 for the full control effect; nearly all actives have a fitted effect of over 55% in size
Procedure, shortened: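 Luminescent ATP read-out (CellTiter-Glo, 30min at room temperature) measured viability of UCH-1 cells exposed for 48hr to test drugs at 15 concentrations, co-dosed with a five-agent combination of auranofin, camptothecin, doxorubicin, rubitecan and topotecan.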

[8] = qHTS assay to identify small molecule inhibitors of chordoma cells - UCH-2 (AID 1259356); note: % is set by controls: 0 for no effect and ±100 for the full control effect
[9] = P-glycoprotein substrates identified in KB-8-5-11 adenocarcinoma cell line, qHTS therapeutic library screen (AID 1346987); note: nearly all actives have a fitted effect of over 65% in size; note: potency is the fitted concentration of half-maximal effect
Procedure, shortened: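 Steps: plate 500 KB-8-5-11 cells/well in DMEM + 10% FCS (colchicine removed); pin compounds in dose-response; incubate 72 h, 37 degree C, 5% CO2; add CellTiter-Glo, 5 min; read luminescence.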

[10] = qHTS profiling of the MIPE4 collection as inhibitors of Plasmodium falciparum (DD2) proliferation (AID 743345; call rule not given here); conditions: P. falciparum Dd2 in erythrocytes, SYBR Green DNA, 72 h; at 28.5 µM unless noted
Procedure, shortened: as §1

[11] = qHTS profiling of the MIPE4 collection as inhibitors of Plasmodium falciparum (HB3) proliferation (AID 743347; call rule not given here;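 note: plate controls were DMSO vehicle wells for no effect and artemisinin wells for full effect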); conditions: P. falciparum HB3 in erythrocytes, SYBR Green DNA, 72 h; at 28.5 µM unless noted
Procedure, shortened: as §1

[12] = qHTS Screen of the MIPE 4.0 Collection Against Ewings Sarcoma (TC32) (AID 1259256); note: nearly all actives have a fitted effect of over 45% in size; note: potency is the fitted concentration of half-maximal effect
Procedure, shortened: (§2)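 Measured: ATP luminescence (CellTiter-Glo) 10 min after reagent addition, following 48 h drug treatment. Relative luciferase units converted to percent activity, with no-cell wells as full and DMSO wells as zero inhibition.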

[13] = Identifying Small Molecule Inhibitors of Pancreatic Cancer Stem Cells (A278, Adherent) (AID 1259361); note: nearly all actives have a fitted effect of over 35% in size;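 for viability (% of control): 100% = DMSO-treated cells and 0% = cell-free media-only wells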
Procedure, shortened: (§3)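 After a 4 h attachment period, compounds were pinned into wells and cultures held 48 h under standard incubator conditions. Viability was then measured as CellTiter-Glo luminescence following 10 min at room temperature.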

[14] = qHTS Screen of the MIPE 4.0 Collection Against Ewings Sarcoma (EW8) (AID 1259255); note: nearly all actives have a fitted effect of over 35% in size; note: potency is the fitted concentration of half-maximal effect;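 for viability: 100% = DMSO-treated cells and 0% = medium-only wells without cells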
Procedure, shortened: as §2

[15] = P-glycoprotein substrates identified in KB-3-1 adenocarcinoma cell line, qHTS therapeutic library screen (AID 1346986); note: nearly all actives have a fitted effect of over 60% in size;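 note: potency is the fitted concentration of half-maximal effect; potency is for cytotoxicity meaning loss of cell viability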
Procedure, shortened: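 Resistance attributable to P-gp was assessed by comparing AC50 in KB-8-5-11 with parental KB-3-1 and by tariquidar reversal. Cells were exposed 72 h and viability read by CellTiter-Glo.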

[16] = Identifying Small Molecule Inhibitors of Pancreatic Cancer Stem Cells (SN12C, Adherent) (AID 1259358);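 note: cell survival measured after 48 h of compound exposure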; note: potency is the fitted concentration of half-maximal effect
Procedure, shortened: as §3

[17] = Identifying Small Molecule Inhibitors of Pancreatic Cancer Stem Cells (Panc1, Spheroid) (AID 1259359); conditions: Panc1 spheroid cancer stem cell viability;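 note: potency is the fitted concentration of half-maximal effect; compound exposure lasted 48 h before reading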
Procedure, shortened: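 Adherent (2D) versus sphere (3D) formats; spheres generated 14 d in SCM beforehand. Compound transferred by pin tool after 4 h, 48 h incubation, CellTiter-Glo endpoint.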

[18] = Identifying Small Molecule Inhibitors of Pancreatic Cancer Stem Cells (Panc1, Adherent) (AID 1259362); conditions: Potency: viability;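 note: compound exposure lasted 48 h before the viability read; plate controls were DMSO-treated cells for no effect and cell-free media wells for full effect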
Procedure, shortened: as §3

| SMILES | parasite growth, % of DMSO control [1] [%] | parasite growth, % of control (lower = inhibition) [2] [%] | cell viability, % of control (lower = more cytotoxic) [3] [%] | viability (% of control) [4] [%] | Potency [5] | Potency [6] | Potency [7] | outcome [8] | Potency [9] | parasite growth remaining, % of DMSO control (lower = more inhibition) [10] [%] | growth, % of control [11] [%] | Potency [12] | IC50 (viability decrease) [13] | Potency [14] | Potency [15] | Potency [16] | Potency [17] | Potency [18] |
| --- | --- | --- | --- | --- | --- | --- | --- | --- | --- | --- | --- | --- | --- | --- | --- | --- | --- | --- |
| O=c1[nH]cnc2c1ncn2[C@H]1CC[C@@H](CO)O1 | 178 | 101 | 93.2 | 121 | inactive | inactive | inactive | inactive | inactive | – | – | – | – | – | – | – | – | – |
| Cc1nnc(C(C)C)n1C1C[C@H]2CC[C@@H](C1)N2CC[C@H](NC(=O)C1CCC(F)(F)CC1)c1ccccc1 (stereo partly specified) | 69.7 | 55.4 | 75.3 | 104 | inactive | inactive | – | – | inactive | 100 | 92.4 | 26.4 µM (active) | – | – | – | – | – | – |
| C[C@]12CC[C@@H]3c4ccc(O)cc4CC[C@H]3[C@H]1C[C@@H](O)[C@H]2O | 87 | 76.7 | 77.1 | 67.8 | inactive | inactive | – | – | inactive | 91.2 | 63.5 | 26.4 µM (active) | – | – | – | – | – | – |
| Cc1ccc(F)c(NC(=O)Nc2ccc(-c3cccc4[nH]nc(N)c34)cc2)c1 | 6.52 | 13.4 | 5.38 | 1.55 | inactive | inactive | – | – | 23.5 µM (active) | 37.7 | 9.71 | – | 26.4 µM (active) | – | – | – | – | – |
| CC1(C)S[C@H]2[C@H](NC(=O)[C@@H](N)c3ccc(O)cc3)C(=O)N2[C@@H]1C(=O)O | – | 8.21 | 125 | 19.4 | inactive | inactive | – | – | inactive | 103 | 6.54 | – | – | inactive | inactive | – | – | – |
| COc1cc(N2CCC(N3CCN(C)CC3)CC2)ccc1Nc1ncnc(Nc2ccccc2S(=O)(=O)C(C)C)n1 | 8.76 | 8.07 | 2 | 6.26 | inactive | inactive | – | – | 5.9 µM (active) and 9.2 µM (active) | 8.1 | 4.08 | – | – | 20.9 µM (active) | 10.3 µM (active) | – | – | – |
| CNC(=O)c1ccc2cc(C3(O)CCn4cncc43)ccc2c1 (stereo unspecified) | – | 74.8 | 82.2 | 94.8 | inactive | inactive | – | – | inactive | 86.6 | – | – | – | inactive | inactive | – | – | – |
| Cc1cnc(C(=O)O)c[n+]1[O-] | 97 | 108 | 174 | 105 | inactive | inactive | inactive | inactive | inactive | 104 | 66.8 | – | – | inactive | inactive | – | – | – |
| CC(C)(C)c1cc(C(=O)O)c(NC(=O)Nc2ccc3[nH]ncc3c2)s1 | 74.4 | 81.5 | 134 | 110 | inactive | inactive | – | – | inactive | 93.1 | 69.6 | – | inactive | inactive | inactive | inactive | – | – |
| Nc1ncnc2c1ncn2[C@@H]1O[C@H](CO)C[C@@H]1O | 43.4 | 57.5 | 96.4 | 39.8 | inactive | inactive | – | – | – | 56.1 | 79 | – | – | inactive | inactive | – | – | – |
| COc1ccc2cc(-c3nc(-c4ccc(S(C)=O)cc4)[nH]c3-c3ccncc3)ccc2c1 (stereo unspecified) | 6.21 | 10.6 | 470 | 65.1 | inactive | inactive | – | – | inactive | – | 3.67 | 20.9 µM (active) | – | – | – | – | – | – |
| CO[C@H]1C[C@@H]2CC[C@@H](C)[C@@](O)(O2)C(=O)C(=O)N2CCCC[C@@H]2C(=O)O[C@H]([C@H](C)C[C@@H]2CC[C@H](OCCO)[C@H](OC)C2)CC(=O)[C@H](C)C=C(C)[C@@H](O)[C@@H](OC)C(=O)[C@H](C)C[C@H](C)C=CC=CC=C1C | – | 8.53 | 10.1 | 12.7 | inactive | inactive | – | – | 3.32 µM (active) | 7.69 | – | – | – | – | – | 18.7 µM (active) | 26.4 µM (active) | – |
| NC(CO)(CO)CCc1ccc(Sc2cccc(OCc3ccccc3)c2)cc1Cl | 4.87 | 15.3 | 7.64 | 5.26 | inactive | inactive | – | – | 20.9 µM (active) | – | 6.89 | – | 26.4 µM (active) | – | – | – | – | inactive |
| CC(C)[C@H](CO)Nc1nc(Nc2ccc(C(=O)O)c(Cl)c2)c2ncn(C(C)C)c2n1 | 29.4 | 29.5 | 9.58 | 5.62 | inactive | inactive | – | – | inactive | 51 | 18.3 | – | inactive | – | inactive | – | – | inactive |
| CC=CC(=O)N(CC)c1ccccc1C | 92.3 | 142 | 116 | 35 | inactive | inactive | – | – | inactive | 104 | 99.4 | – | – | inactive | – | – | – | – |
| Clc1ccc(-c2nc3sccn3c2C=NOCc2ccc(Cl)c(Cl)c2)cc1 | 30.7 | 122 | 111 | 116 | inactive | inactive | – | – | inactive | 51.5 | 43.2 | – | inactive | inactive | – | inactive | – | – |
| COc1ccc(C2CC(c3ccccc3)=NN2c2ccc(S(N)(=O)=O)cc2)cc1 (stereo unspecified) | 50.4 | 46.5 | 76.6 | 27.3 | inactive | inactive | – | – | – | 99.9 | 66 | – | – | – | – | inactive | – | – |
| O=C(O)c1ccc(-c2c[nH]c3ncc(-c4ccccc4)cc23)cc1C1CCCC1 | – | 9.67 | 116 | 73.1 | inactive | inactive | – | – | inactive and 3.66 µM (active) | 8.18 | 3.77 | inactive | – | – | inactive | – | – | – |
